Experimental data published in the supplement of paper PMC10646978.
± gives the standard deviation.

Key:
Conditions in all cases: modulator concentration 10 µM
[1] = test system: RAW-Dual (murine macrophage reporter line); assay: NF-kB reporter (SEAP) activity fold change vs agonist alone; higher = enhanced NF-kB activity
Summary of the method: (§1)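 In 384-well plates holding 50 000 RAW-Dual murine macrophage reporter cells per well, compound at 10 μM final was pre-incubated for 1 hour at 37 °C, after which a PRR agonist was added overnight. Supernatant SEAP read with QUANTI-Blue at 620 nm absorbance reported NF-κB, and Lucia luciferase read with QUANTI-Luc luminescence reported IRF. Fold change values come from dividing each reporter signal by the mean of agonist-only control wells on the same plate, averaged over replicate plates with propagated errors.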

[2] = test system: RAW-Dual (murine macrophage reporter line); assay: IRF reporter (Lucia luciferase) activity fold change vs agonist alone; higher = enhanced IRF activity
Summary of the method: as §1

[3] = test system: RAW-Dual (murine macrophage reporter line); assay: viability score (confluency relative to resting cells, overnight) (fraction); higher = more viable, active = viable (0.7 or more)
Summary of the method: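 RAW-Dual macrophages in 384-well plates were exposed overnight to compound at 10 μM final. Confluency was imaged with IncuCyte, and two confluency masks were generated with IncuCyte software over all imaged wells. The viability score is confluency expressed relative to resting cells. Compounds were called viable if both masks exceeded 70% of resting cells.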

[4] = agonist: CpG ODN 1826 0.5 ug/mL

Row | SMILES | NF-kB reporter [1, 4] | NF-kB reporter ([1]; agonist: LPS 0.1 ug/mL) | NF-kB reporter ([1]; agonist: MPLA […]) | IRF reporter ([2]; agonist: 3'3'-cGAMP 10 ug/mL) | IRF reporter ([2]; agonist: LPS 0.1 ug/mL) | IRF reporter ([2]; agonist: MPLA […]) | viability score [3]
1 | CC1=C(C(=O)Nc2cccc(C)n2)C(c2cccs2)C2=C(CC(C)(C)CC2=O)N1 (centres undefined) | 1.03 ± 0.18 | 1.09 ± 0.14 | 0.869 ± 0.069 | 0.913 ± 0.027 | 1.2 ± 0.12 | 1.25 ± 0.16 | 1 (active)
2 | COc1ccc(C2Sc3ccccc3N(CCN(C)C)C(=O)C2OC(C)=O)cc1.Cl (centres undefined) | 1.01 ± 0.29 | 1 ± 0.05 | 1.08 ± 0.092 | 0.966 ± 0.033 | 1.15 ± 0.15 | 1.2 ± 0.12 | 0.992 (active)
3 | COc1ccc(CN2CCN(C(c3ccc(F)cc3)c3ccc(F)cc3)CC2)c(OC)c1OC.Cl.Cl | 0.742 ± 0.032 | 0.927 ± 0.084 | 0.916 ± 0.049 | 0.604 ± 0.038 | 1.02 ± 0.24 | 1.17 ± 0.47 | 0.985 (active)
4 | CCN(CC)Cc1cc(Nc2ccnc3cc(Cl)ccc23)ccc1O.Cl.Cl.O.O | 0.606 ± 0.026 | 0.671 ± 0.054 | 0.944 ± 0.068 | 1.39 ± 0.23 | 1.22 ± 0.24 | 1.16 ± 0.46 | 0.931 (active)
5 | COc1ccc(N2CC(NC(=O)Nc3cccc(Cl)c3C)CC2=O)cc1OC (centres undefined) | 0.89 ± 0.064 | 1 ± 0.085 | 1.01 ± 0.061 | 0.977 ± 0.074 | 1.1 ± 0.21 | 1.15 ± 0.45 | 0.973 (active)
6 | O=S(=O)(c1ccc(F)cc1)N1CCC(c2nc3ccccc3[nH]2)CC1 | 1.19 ± 0.085 | 1.08 ± 0.082 | 1.03 ± 0.028 | 0.913 ± 0.033 | 1.01 ± 0.093 | 0.997 ± 0.15 | 0.964 (active)
7 | COc1ccc(-c2nc(CNC(=O)C3CCN(c4cc(C5CC5)ncn4)CC3)cs2)cc1 | 0.957 ± 0.066 | 1.4 ± 0.11 | 1.16 ± 0.05 | 1.05 ± 0.062 | 1.24 ± 0.14 | 1.29 ± 0.25 | 1 (active)
8 | CCC(C(=O)N1CC(Nc2cnccn2)C1)c1ccccc1 (centres undefined) | 0.995 ± 0.052 | 1.06 ± 0.12 | 0.996 ± 0.14 | 1.03 ± 0.067 | 1.24 ± 0.085 | 1.19 ± 0.09 | 0.984 (active)
9 | NC(=O)c1nc(F)cnc1O | 1.06 ± 0.25 | 1.04 ± 0.051 | 2.37 ± 1.4 | 0.897 ± 0.031 | 1.27 ± 0.14 | 1.39 ± 0.14 | 1.01 (active)
10 | C(=C\c1ccccc1)/CN1CCN(C(c2ccccc2)c2ccccc2)CC1 | 1.14 ± 0.16 | 0.957 ± 0.37 | 0.989 ± 0.065 | 0.828 ± 0.028 | 1.23 ± 0.44 | 1.33 ± 0.1 | 0.979 (active)
11 | CCOCC(=O)Nc1ccc(N2CCCCC2=O)c(C)c1 | 0.884 ± 0.11 | 0.79 ± 0.11 | 0.828 ± 0.16 | 0.899 ± 0.12 | 1.06 ± 0.14 | 1 ± 0.3 | 0.93 (active)
12 | Cc1cnc2c(c1SCC(=O)N1CCc3ccccc31)c(=O)n(C)c(=O)n2C | 1.01 ± 0.057 | 1.22 ± 0.18 | 0.916 ± 0.069 | 1.01 ± 0.051 | 1.17 ± 0.15 | 1.14 ± 0.25 | 1.01 (active)
13 | O=S(=O)(Nc1nc2ccccc2nc1Nc1ccc2c(c1)OCCO2)c1cccs1 | 0.985 ± 0.078 | 1.02 ± 0.065 | 1.13 ± 0.1 | 0.85 ± 0.028 | 1.29 ± 0.2 | 1.05 ± 0.098 | 0.99 (active)
14 | Cl.Clc1ccccc1CN1CCc2sccc2C1 | 0.93 ± 0.092 | 0.952 ± 0.11 | 0.916 ± 0.024 | 0.902 ± 0.05 | 1.01 ± 0.14 | 1.1 ± 0.25 | 0.992 (active)
15 | CCOc1ccc2nc(S(N)(=O)=O)sc2c1 | 0.804 ± 0.2 | 1.02 ± 0.051 | 0.985 ± 0.067 | 0.855 ± 0.029 | 0.897 ± 0.11 | 0.953 ± 0.2 | 1.01 (active)
16 | Cc1cc(C)n(CC2CCN(Cc3ccc(Br)cc3)CC2)n1 | 0.933 ± 0.049 | 0.745 ± 0.063 | 0.74 ± 0.049 | 0.913 ± 0.05 | 1.19 ± 0.21 | 1.27 ± 0.39 | 0.626 (inactive)
17 | O=C(NCCSC1CCOCC1)c1ccc(Cl)s1 | 1.21 ± 0.069 | 0.992 ± 0.1 | 1.02 ± 0.036 | 0.898 ± 0.055 | 1.03 ± 0.054 | 1.13 ± 0.14 | 1 (active)
18 | CN1C(=O)C(=C2SC(=S)N(C(CCC(=O)O)C(=O)O)C2=O)c2ccccc21 (centres undefined) | 0.793 ± 0.053 | 1.02 ± 0.07 | 0.845 ± 0.064 | 0.942 ± 0.035 | 1.28 ± 0.086 | 1.03 ± 0.093 | 1.01 (active)
19 | Cc1cc(C)n(N=Cc2c[nH]c3ccccc23)c(=O)c1C#N | 1.08 ± 0.18 | 0.963 ± 0.099 | 1.02 ± 0.096 | 1.03 ± 0.032 | 1.4 ± 0.24 | 1.6 ± 0.23 | 1.03 (active)
20 | C/C(=C(\CCOP(=O)(O)O)SC(=O)c1ccccc1)N(C=O)Cc1cnc(C)nc1N [Prestw-654] | 1.03 ± 0.19 | 1.25 ± 0.15 | 1.1 ± 0.13 | 0.943 ± 0.031 | 1.04 ± 0.15 | 1.28 ± 0.14 | 0.974 (active)
21 | O=C(CC(c1ccccc1)c1ccccc1)Nc1ccc(CC(=O)N2CCC(O)CC2)cc1 | 1.03 ± 0.078 | 1.13 ± 0.097 | 0.907 ± 0.11 | 1.05 ± 0.062 | 1.13 ± 0.082 | 1.25 ± 0.1 | 1.01 (active)
22 | COc1cc2c(cc1Cc1cccc(Cl)c1F)c(=O)c(C(=O)O)cn2[C@H](CO)C(C)C | 0.941 ± 0.14 | 1.04 ± 0.27 | 1.25 ± 0.085 | 0.822 ± 0.026 | 1.13 ± 0.12 | 0.848 ± 0.079 | 0.936 (active)
23 | O=C(CSC1CCCCC1)Nc1ccc(Br)cc1 | 1 ± 0.33 | 0.949 ± 0.07 | 1.1 ± 0.07 | 0.671 ± 0.022 | 1.06 ± 0.12 | 1.12 ± 0.14 | 0.962 (active)
24 | CCOC(=O)C(CCc1ccccc1)NC(C)C(=O)N1C(C(=O)O)CC2CCCC21 (centres undefined) | 1.01 ± 0.28 | 0.998 ± 0.068 | 1.07 ± 0.072 | 0.878 ± 0.055 | 1.28 ± 0.21 | 1.34 ± 0.23 | 0.989 (active)
25 | CCN(CC)c1ccc(C=NNC(=O)c2ccncc2)c(O)c1 | 2.56 ± 0.2 | 1.66 ± 0.13 | 5.41 ± 0.24 | 0.888 ± 0.12 | 1.29 ± 0.084 | 1.35 ± 0.14 | 0.695 (inactive)
26 | FC(F)(F)c1ccc(/C=C/c2nc(COc3ccc(CCCCn4ccnn4)cc3)co2)cc1 | 1.26 ± 0.17 | 1.71 ± 0.29 | 1.46 ± 0.09 | 0.914 ± 0.028 | 1.67 ± 0.14 | 1.77 ± 0.16 | 0.995 (active)
27 | CC(C)(C)C1CCC(OC(=O)CCC(=O)O)CC1 (centres undefined) | 0.999 ± 0.16 | 0.931 ± 0.073 | 0.903 ± 0.087 | 1.07 ± 0.049 | 1.32 ± 0.21 | 1.32 ± 0.24 | 0.997 (active)
